Source: PubChem (SRMLSC)
An excerpt weighted towards active compounds, which were near 6.3% of everything screened.
NADH enzymes: inhibitors of enzymes used to reach an NAD/NADH endpoint; 0.02% of 65,000 active; IC50, µM (top dose mostly 10 µM), inactives show top-dose inhibition; coupled PK/LDH NADH assays, four targets;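 active means single-dose screening hits from any of four coupled enzyme assays that gave an IC50 when retested across doses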;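 further: the DPM-DC format reads NADH fluorescence rather than 340 nm absorbance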
Autofluor 339: intrinsic fluorescence of library compounds, ex339/em460 – biochemical, MLSMR library, data from DPM-DC assay, artefact control, profiling panel; fluorescence fold increase at 10 µM; compound autofluorescence, ex339/em460 nm, NADH buffer; stronger effect = higher value; 1 = no-compound wells, NADH background; 5.5% of 65,000 active; AID 709;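 active means at 10 µM, mean starting fluorescence two-fold or more over control wells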;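 further: signal is the first read of a kinetic run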
Spn DPM-DC inh: S. pneumoniae DPM-DC inhibition | purified DPM-DC, PK/LDH coupled NADH fluorescence | calls only at 10 µM | 0.49% of 65,000 active | AID 556;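 active means the 320 compounds with the highest percent inhibition in the single-dose primary screen, excluding strongly autofluorescent ones, cut at about 32% in these data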;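 further: kinetic rate of NADH fluorescence loss reporting ADP formed by the decarboxylase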
Spn PMK inh: inhibitors of Streptococcus pneumoniae phosphomevalonate kinase; purified PMK, PK/LDH-coupled NADH absorbance 340 nm; inhibition, % at 10 µM; 0.49% of 65,000 active; AID 539;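 active means top-ranked compounds by inhibition in the single 10 µM screen, taking a fixed number of the strongest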;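 further: 0% = full reaction with DMSO carrier and 100% = background rate without enzyme reaction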
Abs 340nm: compound absorbs light at 340 nm; compound absorbance at 340 nm, fold over control; fold change at 10 µM; 65,000 tested, under 10 active; AID 708;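 active means at 10 µM dose, initial 340 nm absorbance at least 2 fold that of control wells; inactive means change under 2 fold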;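 further: initial absorbance extrapolated from kinetic A340 decline of NADH oxidation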
MK inhibit: blocks S. pneumoniae mevalonate kinase; purified MK, PK/LDH-coupled NADH absorbance 340 nm; inhibition, % at 10 µM; 0.48% of 65,000 active; AID 555;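 active means ranked among the strongest by inhibition in the single 10 µM screen, a fixed top-ranked set picked for dose follow-up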
Starred values were filed as active, the others as inactive; i = inactive; . = no result given; + = active, no number.

SMILES	NADH enzymes	Autofluor 339	Spn DPM-DC inh	Spn PMK inh	Abs 340nm	MK inhibit
COc1ccc(CCNC(=O)c2cc3c(=O)n4cccc(C)c4nc3n(Cc3ccncc3)c2=N)cc1	4.0%	1.57	i	10.0	1.03	3.0
COC(=O)c1sc2ccccc2c1N	7.0%	2.12*	.	7.0	1.07	6.0
CCOc1ccc(N(C)S(=O)(=O)c2ccc3[nH]cc(C(=O)NCC4CCCO4)c(=O)c3c2)cc1 (stereo not given)	1.0%	1.13	i	0.0	1.04	8.0
Cc1ccccc1-n1c(SCc2c(C)noc2C)nnc1-c1c[nH]c2ccccc12	1.0%	1.09	i	0.0	1.01	2.0
COc1ccc(-c2nnc(-c3ccc(N(C)C)cc3)o2)cc1	1.0%	2.1*	.	1.0	1.15	0.0
O=C(Nc1ccccc1C(=O)NCc1ccco1)c1ccco1	4.0%	1.11	i	12.0	1.01	0.0
CCOC(=O)c1oc2ccccc2c1NC(=O)c1ccc(S(=O)(=O)N2CCCC2)cc1	7.0%	2.52*	i	14.0	1.02	7.0
CCOC(=O)N1CCN(S(=O)(=O)c2ccc(F)cc2)CC1	7.0%	1.16	i	12.0	1.03	9.0
Cc1cccn2c(=O)c3cc(C#N)c(=O)n(Cc4cccnc4)c3nc12	5.0%	3.8*	.	3.0	1.04	6.0
CCC1(CC)Nc2ccccc2C(=O)N1c1ccc(NC(C)=O)cc1	11.0%	3.73*	.	17.0	1.02	5.0
Cc1cc(NC(=O)c2cc(-c3ccncc3)nc3c(C)cccc23)no1	6.0%	2.73*	i	2.0	1.12	2.0
COc1ccc(-c2ccc(CCC(=O)O)n2C(C)C)cc1	7.0%	2.03*	i	2.0	1.07	4.0
COc1ccc(OC)c(S(=O)(=O)N2CCN(c3c(C)cccc3C)CC2)c1	2.0%	1.04	i	2.0	0.97	3.0
CC(Oc1cc(C(F)(F)F)cc(C(F)(F)F)c1)C(=O)NC(N)=O (stereo not given)	4.0%	1.08	i	11.0	1.03	0.0
O=C(c1cnsn1)N1CCN(c2ccccc2)CC1	7.0%	1.09	i	11.0	1.02	9.0
O=C(C1CCN(c2ccc(N3CCOCC3)nn2)CC1)N1CCN(c2ccc(F)cc2)CC1	8.0%	4.85*	.	14.0	1.03	2.0
CCc1cc2c(=O)c(-n3cnc4ccccc43)coc2cc1O	8.0%	4.22*	.	13.0	1.12	2.0
COc1ccc(C2C3=C(CCCC3=O)Nc3nc4ccccc4n32)cc1OC (stereo not given)	8.0%	3.05*	.	6.0	1.2	10.0
COC(=O)c1cc(NCc2ccc3c(c2)OCO3)ccc1N1CCOCC1	9.0%	1.7	i	10.0	0.99	11.0
COc1ccc(OC)c(NC(=O)CN2C(=O)c3ccccc3S2(=O)=O)c1	0.0%	1.15	i	0.0	0.99	1.0
COc1cc(OC)cc(-c2nnc(SCC(=O)N(Cc3ccccc3)C(C)(C)C)o2)c1	3.0%	1.1	i	8.0	1	1.0
CCOc1ccc(-n2c(SCC(=O)NC(C)CC)nc3n[nH]c(C)c3c2=N)cc1 (stereo not given)	5.0%	1.07	i	15.0	1.04	0.0
CCOC(=O)N1CCN(S(=O)(=O)c2ccc(C(=O)Nc3nc4ccc(F)cc4s3)cc2)CC1	15.0%	4.62*	.	22.0	1.07	8.0
COc1ccc(CCN(Cc2cc3cc(C)ccc3[nH]c2=O)C(=O)N2CCCC2)cc1OC	4.0%	1.25	i	6.0	1	5.0
CCCS(=O)(=O)NCc1cn2c(C)csc2n1	7.0%	1.1	i	16.0	1.06	1.0
SMILES	NADH enzymes	Autofluor 339	Spn DPM-DC inh	Spn PMK inh	Abs 340nm	MK inhibit
Cc1ccc2[nH]c(=O)c(-c3noc(-c4ccncc4)n3)cc2c1	3.0%	1.17	i	4.0	1	9.0
Cc1onc(-c2c(F)cccc2Cl)c1C(=O)OCC(=O)NCc1ccco1	3.0%	1.13	i	8.0	1.02	1.0
COCC(=O)N(Cc1cc2cc(OC)ccc2[nH]c1=O)c1ccccc1OC	9.0%	2.65*	i	0.0	1.03	8.0
Cc1cc2nn(-c3cccc4ccccc34)nc2cc1N	13.0%	3.58*	.	12.0	1.18	14.0
Nc1c(C(=O)OCC2CCCO2)c2nc3ccccc3nc2n1C1CCCC1 (stereo not given)	1.0%	3.84*	.	2.0	1.11	0.0
COc1ccc(NC(=O)c2oc3ccccc3c2NC(=O)c2ccco2)cc1	1.0%	1.17	i	7.0	1.03	0.0
